PubChem BioAssay AID362 (NMMLSC, 2006)
Values joined by “and” are separate entries in the source; they are usually repeats but may differ in a detail not shown here. Identical values can stand only once. Screen size: about 4,300 compounds; about 60 (1%) were called active.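 Rule for the calls: active = inhibition of labelled peptide binding to the formyl peptide receptor of at least 65%; inactive = the rest.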 Many of the other results were omitted from the sample, so actives are more common in it than they were.

These compounds were tested against fMet-Leu-Phe receptor (Homo sapiens) (UniProt P21462) (assay: small-molecule ligands of human FPR – U937-FPR cells, fMLFK-FITC, flow cytometry, primary screen (AID 362;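 for inhibition: plate controls were buffer control wells for no effect and unlabeled fMLFF blocking peptide for full effect; higher means less cell fluorescence so more probe displaced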)). Conditions: fMLFK-FITC displacement; active compounds read high, concentration not given here.
Chain of fMet-Leu-Phe receptor (Homo sapiens) (P21462 whole entry, looked up): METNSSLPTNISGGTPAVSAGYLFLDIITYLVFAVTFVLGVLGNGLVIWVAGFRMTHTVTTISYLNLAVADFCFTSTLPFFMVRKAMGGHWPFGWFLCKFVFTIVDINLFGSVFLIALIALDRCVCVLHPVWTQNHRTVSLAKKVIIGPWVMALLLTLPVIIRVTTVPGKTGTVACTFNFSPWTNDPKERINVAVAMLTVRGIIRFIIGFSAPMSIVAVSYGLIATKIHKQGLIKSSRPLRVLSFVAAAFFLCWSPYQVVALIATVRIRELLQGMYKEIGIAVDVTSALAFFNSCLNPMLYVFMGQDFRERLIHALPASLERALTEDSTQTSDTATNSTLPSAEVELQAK

Structure (SMILES) | inhibition
O=C(C1CCC(CNS(=O)(=O)c2ccc(Br)s2)CC1)N1CCC(Cc2ccccc2)CC1 (configuration not stated) | inactive
O=C(Nc1nccs1)c1cc(N2C(=O)C3C4CCC(C4)C3C2=O)ccc1Cl (configuration not stated) | inactive
COc1cc2c(C(=O)O)cn(CC(C)C)c(=O)c2cc1OC | inactive
CCOc1ccc(C2C(C(=O)OCCOC(C)C)=C(C)NC3=C2C(=O)C(C(=O)OC)C(C)C3)cc1 (configuration not stated) | 39.6% (inactive)
COc1cccc(C(=O)Oc2ccc(C3C4=C(CC(C)(C)CC4=O)OC4=C3C(=O)CC(C)(C)C4)cc2OC)c1 | inactive
CC1(C)CC(=O)C(C(c2ccco2)C2C(=O)CC(C)(C)CC2=O)C(=O)C1 | 30.9% (inactive)
COc1ccc(N2C3=C(C(=O)CC(C)(C)C3)C(c3ccc(F)cc3)C3=C2CC(C)(C)CC3=O)c(OC)c1 | inactive
CCOC(=O)c1c(-c2ccc(C)cc2C)csc1NC(=O)C1CCCCC1C(=O)O (configuration not stated) | 94.2% (active)
O=C(CSc1nc(-c2ccccc2)nc2c1CCCC2)N1CCOCC1 | inactive
CCCCN(C)Cc1c(O)ccc2c3c(c(=O)oc12)CCC3 | 9.8% (inactive)
CCOC(=O)C1CCC(CN(Cc2ccc(Cl)cc2)S(=O)(=O)c2ccc([N+](=O)[O-])cc2)CC1 (configuration not stated) | inactive
CCOc1cc(C2C3=C(CC(C)(C)CC3=O)OC3=C2C(=O)CC(C)(C)C3)ccc1OC(=O)c1cccc(C)c1 | inactive
COCCOC(=O)C1=C(C)NC2=C(C(=O)C(C(=O)OC)C(C)C2)C1c1cccc(O)c1 (configuration not stated) | 4.6% (inactive)
CCCc1cc2c(=O)c(-c3nc(C)cs3)c(C)oc2cc1OC(C)=O | 72.7% (active)
CCOCCOC(=O)C1=C(C)NC2=C(C(=O)C(C(=O)OC)C(C)C2)C1c1cccc(Cl)c1 (configuration not stated) | 30.9% (inactive)
O=C(CCCN1C(=O)c2cccc3cccc(c23)C1=O)N1CCC(CN2C(=O)c3cccc4cccc(c34)C2=O)CC1 | inactive
CC(=O)Oc1ccc(C2Nc3c(C(=O)O)ccc([N+](=O)[O-])c3C3C=CCC32)cc1 (configuration not stated) | inactive
CC(=O)Oc1ccc2c(=O)c(Oc3cc(C)cc(C)c3)c(C(F)(F)F)oc2c1 | 9.4% (inactive)
CCOC(=O)C1=C(C)NC2=C(C(=O)C(C(=O)OC)C(C)C2)C1c1ccc(N(C)C)cc1 (configuration not stated) | 10% (inactive)
COC(=O)C1C(=O)C2=C(CC1C)NC(C)=C(C(=O)OCCOC(C)C)C2c1ccc(N(C)C)cc1 (configuration not stated) | 79.4% (active)
CCOCCOC(=O)C1=C(C)NC2=C(C(=O)C(C(=O)OC)C(C)C2)C1c1ccc(OC)c(O)c1 (configuration not stated) | 23.5% (inactive)
O=C(NCCCN1CCC(Cc2ccccc2)CC1)C1CCC(CNS(=O)(=O)c2ccccc2)CC1 (configuration not stated) | inactive
COc1cc(C2NC(=O)NC(C)=C2C(=O)OC2CCCCCC2)ccc1O (configuration not stated) | inactive

Structure (SMILES) | inhibition
COc1ccc(C(C2C(=O)CC(C)(C)CC2=O)C2C(=O)CC(C)(C)CC2=O)cc1OC | 24.6% (inactive)
CCSCCOC(=O)C1=C(C)NC2=C(C(=O)C(C(=O)OC)C(C)C2)C1c1c(F)cccc1Cl (configuration not stated) | inactive
CC1(C)CC(=O)C2=C(C1)OC(N)=C(C#N)C2c1ccc(Cl)cc1 (configuration not stated) | 7.6% (inactive)
COC(=O)CC/C(O)=C1\C(=O)CC(C)(C)CC1=NCCc1ccc(OC)c(OC)c1 | 3.2% (inactive)
CCc1cc(=O)oc2cc(OCC(=O)OC)c(Cl)cc12 | inactive
CCOc1cc(C2C(C(=O)OC3CCCCCC3)=C(C)NC3=C2C(=O)CC(C)(C)C3)cc([N+](=O)[O-])c1O (configuration not stated) | 40.2% (inactive)
CC1CC(C)CN(C(=O)c2cn(C3CCCC3)c(=O)c3c2c2ccccc2n3C)C1 (configuration not stated) | inactive
COc1cc(C2C(C(=O)OC3CCCCC3)=C(C)NC3=C2C(=O)CCC3)cc(Cl)c1O (configuration not stated) | 24.3% (inactive)
CCOC(=O)Oc1ccc2c(=O)c(-c3ccccc3OC)c(C(F)(F)F)oc2c1 | 36.6% (inactive)
Cc1ccc(C2C3=C(CC(C)(C)CC3=O)Nc3[nH]n(-c4ccccc4)c(=O)c32)cc1 (configuration not stated) | 65.6% (active)
CC1(C)CC(=O)C2=C(C1)Nc1[nH]n(-c3ccccc3)c(=O)c1C2c1ccc(F)cc1 (configuration not stated) | 47.8% (inactive)
COc1cc2c(C(=O)NCCc3ccc(Cl)cc3)cn(CC(C)C)c(=O)c2cc1OC | inactive
O=C(CSc1nc2ccccc2c(=O)n1CC1CCC(C(=O)NCc2ccco2)CC1)NCCC1=CCCCC1 (configuration not stated) | 7.9% (inactive)
COC(=O)c1c(-c2cccc(C)c2)csc1NC(=O)C1CCCCC1C(=O)O (configuration not stated) | 68.9% (active)
CC1(C)CC(=O)C2=C(C1)c1c(ccc3ccccc13)NC2c1cc([N+](=O)[O-])ccc1N1CCOCC1 (configuration not stated) | 71.9% (active)
CCCCc1cc(=O)oc2cc(OCC(=O)OCC)c(Cl)cc12 | inactive
CCOC(=O)CSc1nc2ccccc2c(=O)n1CC1CCC(C(=O)NCCc2ccccc2)CC1 (configuration not stated) | inactive
CC1(C)CC(=O)C(C(c2cccc([N+](=O)[O-])c2)C2C(=O)CC(C)(C)CC2=O)C(=O)C1 | 78.4% (active)
COc1ccc(C(C2C(=O)CC(C)(C)CC2=O)C2C(=O)CC(C)(C)CC2=O)cc1COCC(F)(F)F | 34.1% (inactive)
CCCOc1cc(OCCC)c2c3c(c(=O)oc2c1)CCCC3 | 7.1% (inactive)
CCOc1ccc2c(c1)C(C)=CC(C)(C)N2C(=O)C(C)N1C(=O)c2ccccc2C1=O (configuration not stated) | inactive
COc1ccc(CNC(=O)CCCCCn2c(SCC(=O)NCC3CCCO3)nc3cc4c(cc3c2=O)OCO4)cc1 (configuration not stated) | 2.8% (inactive)
O=c1oc2cc(O)ccc2c2c1CCC2 | 7% (inactive)

Structure (SMILES) | inhibition
CCCCCC(=O)Oc1cccc(N2C(=O)C3C4CCC(C4)C3C2=O)c1 (configuration not stated) | inactive
CCOc1ccccc1C1C2=C(CC(C)(C)CC2=O)Nc2nc(C(F)(F)F)nn21 (configuration not stated) | 14.1% (inactive)
O=C(NC1(C(F)(F)F)C(=O)Nc2c1c(=O)[nH]c(=O)n2-c1ccc(F)cc1)c1ccccc1Cl (configuration not stated) | 11% (inactive)
CCOC(=O)Oc1ccc2c(=O)c(Oc3cccc(C)c3)c(C(F)(F)F)oc2c1 | inactive
CCCCCCc1cc2c3c(c(=O)oc2cc1OCC(=O)O)CCCC3 | 47.7% (inactive)
CCc1cc2c(=O)c(Oc3ccccc3)c(C(F)(F)F)oc2cc1OC(C)=O | 121% (active)
CC(C)Cn1cc(C(=O)N2CC(C)CC(C)C2)c2c3ccccc3n(C)c2c1=O (configuration not stated) | 5.3% (inactive)
CCOC(=O)C1CCN(C(=O)c2cn(CC(C)C)c(=O)c3cc(OC)c(OC)cc23)CC1 | 11.2% (inactive)
CCOC(=O)c1c(NC(=O)C2C3C=CC(C3)C2C(=O)O)sc2c1CCCCCC2 (configuration not stated) | 16.4% (inactive)
CCN(C(=O)c1ccc(F)cc1)c1ccc(C(O)(C(=O)OC)C(F)(F)F)cc1 (configuration not stated) | inactive
COc1ccc(C2/C(=C(/O)c3ccc(C)cc3)C(=O)C(=O)N2CC(C)C)c(OC)c1 (configuration not stated) | 52.9% (inactive)
CCCOC(=O)c1c(NC(=O)C2CCCCC2C(=O)O)sc(C)c1-c1ccc(F)cc1 (configuration not stated) | 17.2% (inactive)
CC(=O)c1ccc(N2CCN(C(=O)c3cn(CC(C)C)c(=O)c4c3c3ccccc3n4C)CC2)cc1 | 2.2% (inactive)
CCOC(=O)c1c(NC(=O)C2CCCCC2C(=O)O)sc(C)c1-c1ccc(Cl)cc1 (configuration not stated) | 77.1% (active)
COc1cc(C2C(C(=O)OC3CCCCCC3)=C(C)NC3=C2C(=O)CCC3)cc([N+](=O)[O-])c1O (configuration not stated) | 69.7% (active)
CCOC(=O)C(O)(c1ccc(N(CC)C(=O)c2cccc(F)c2)cc1)C(F)(F)F (configuration not stated) | 27.9% (inactive)
CCCc1cc2c(=O)c(-c3cc4ccccc4o3)coc2cc1OC(C)=O | 33.7% (inactive)
COc1ccc(C2/C(=C(/O)c3ccc(Cl)cc3)C(=O)C(=O)N2CC(C)C)c(OC)c1 (configuration not stated) | 31.1% (inactive)
COC(=O)c1c(-c2ccc(F)cc2)csc1NC(=O)C1CCCCC1C(=O)O (configuration not stated) | 72.4% (active)
CC1(C)CC(=O)C2=C(C1)Nc1[nH]n(-c3ccccc3)c(=O)c1C2c1ccccc1Cl (configuration not stated) | 70.6% (active)
CCCOCCOC(=O)C1=C(C)NC2=C(C(=O)C(C(=O)OC)C(C)C2)C1c1ccc(C)o1 (configuration not stated) | 53.7% (inactive)
CCOC(=O)c1c(NC(=O)C2CCCCC2C(=O)O)sc(C)c1-c1ccc(C(C)(C)C)cc1 (configuration not stated) | 29.4% (inactive)
CCOc1ccccc1C(=O)NC1(C(F)(F)F)C(=O)Nc2c1c(=O)[nH]c(=O)n2-c1ccc(F)cc1 (configuration not stated) | 75.2% (active)

Structure (SMILES) | inhibition
COC(=O)c1c(-c2cc(C)ccc2C)csc1NC(=O)C1CCCCC1C(=O)O (configuration not stated) | 40.4% (inactive)
CCOc1ccccc1C(=O)NC1(C(F)(F)F)C(=O)Nc2c1c(=O)[nH]c(=O)n2-c1ccc(C)cc1 (configuration not stated) | 65.3% (active)
COc1ccc(N(CC(=O)N2CC3CC(C2)c2cccc(=O)n2C3)S(=O)(=O)c2c(C)noc2C)cc1 (configuration not stated) | inactive
CCOC(=O)c1c(-c2ccc(F)cc2)csc1NC(=O)C1CCCCC1C(=O)O (configuration not stated) | 35.1% (inactive)
Cc1cc(NC(=O)CSc2nc3ccccc3c(=O)n2CC2CCC(C(=O)NCCc3ccccc3)CC2)no1 (configuration not stated) | inactive
CCOC(=O)c1cnc2ccc(OCC)cc2c1N1CCCCCC1 | 25.2% (inactive)
CC(C)(C)c1cc(NS(=O)(=O)c2ccccc2[N+](=O)[O-])cc(C(C)(C)C)c1O | 9.2% (inactive)
O=C(CSc1c2c(nc3ccccc13)CCCC2)Nc1ccc2c(c1)OCCO2 | inactive
CC(=O)N1CCCc2cc(S(=O)(=O)NC(C(=O)Nc3nc4ccc(C)cc4s3)C(C)C)ccc21 (configuration not stated) | inactive
O=C(COc1ccc(Cl)cc1)Oc1ccc2c3c(c(=O)oc2c1)CCC3 | 29.6% (inactive)
CCCCOc1cc(OCCCC)c2c3c(c(=O)oc2c1)CCC3 | 92.8% (active)
CCC(C)C(Nc1ncnc2sc3c(c12)CCC3)C(=O)O (configuration not stated) | 0.8% (inactive)
COc1ccccc1-c1c(C(F)(F)F)oc2cc(OC(=O)C(C)C)ccc2c1=O | 92% (active)
COc1cc2c(C(=O)N(C)c3cccc(Cl)c3)cn(CC(C)C)c(=O)c2cc1OC | inactive
CCCOc1ccc(C(=O)CCNC(C(=O)O)C(C)C)cc1 (configuration not stated) | inactive
CC(=O)N1CCc2cc(S(=O)(=O)NC(C(=O)Nc3ccccn3)C(C)C)ccc21 (configuration not stated) | inactive
CC(C)CC(C(=O)OCC(=O)c1ccc(Cl)cc1)N1C(=O)c2ccccc2C1=O (configuration not stated) | inactive
CC(C)C1Nc2c(C(=O)O)cccc2C(Nc2ccccc2C(=O)O)C1(C)C (configuration not stated) | 65.1% (active) and 89.9% (active)
CCCc1cc2c(=O)c(-c3ccc(C(=O)OCC)o3)coc2cc1OC(C)=O | 16.9% (inactive)
CC(C)Cn1cc(C(=O)N2CCN(C(=O)c3ccco3)CC2)c2c3ccccc3n(C)c2c1=O | 4% (inactive)
CCOC(=O)C1=C(C)C2C3C(=O)N(c4cccc5ccccc45)C(=O)C3C1(C)C1C(=O)N(c3cccc4ccccc34)C(=O)C21 (configuration not stated) | 13.4% (inactive)
CCCCNC(=O)C1CCN(S(=O)(=O)N(CC(C)C)CC(C)C)CC1 | inactive
CC1CCc2c(sc(NC(=O)C3CCCCC3C(=O)O)c2C(=O)OC(C)C)C1 (configuration not stated) | 3% (inactive)
